Data published in PubChem BioAssay.
A number with no mark means an inactive call. The rule behind the calls is not given here.

target: Pantothenate synthetase (Mycobacterium tuberculosis (strain ATCC 25618 / H37Rv)) (UniProt P9WIL5); assay: Recombinant Mtb pantothenate synthetase (PanC) inhibitors, coupled enzyme, confirmatory (AID 375); settings: coupled enzyme assay; at 10 µM, hits give high values;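 note: 0% = full reaction with vehicle and 100% = no enzyme background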
Sequence (P9WIL5 whole entry, looked up): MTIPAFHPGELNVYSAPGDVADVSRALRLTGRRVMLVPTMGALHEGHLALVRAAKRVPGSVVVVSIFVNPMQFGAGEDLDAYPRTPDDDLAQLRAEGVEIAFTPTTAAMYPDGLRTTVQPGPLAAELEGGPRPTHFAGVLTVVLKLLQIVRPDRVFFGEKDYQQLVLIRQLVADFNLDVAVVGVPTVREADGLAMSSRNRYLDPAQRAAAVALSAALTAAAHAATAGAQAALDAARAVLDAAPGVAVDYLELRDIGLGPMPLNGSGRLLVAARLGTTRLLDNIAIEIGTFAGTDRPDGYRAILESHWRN

Structure (SMILES)	inhibition
Cc1nc2ccccc2c2oc(C(=O)N3CCC(N4CCCCC4)CC3)cc12	0%
O=C(COc1nnc2ccccn12)N1CCN(S(=O)(=O)c2ccccc2)CC1	1%
C1CCC(C(CC2CCCCN2)C2CCCCC2)CC1 (stereo not given)	3%
CCCCc1cc(=O)oc2cc(C)cc(OC(C)C(=O)O)c12 (stereo not given)	0%
COc1ccc(CCNC(=O)C2=COCCO2)cc1	0%
CC1(CC(=O)O)C(=O)N=C2C=CC=CN21 (stereo not given)	0%
Cc1onc(-c2ccccc2Cl)c1C(=O)Nc1cnn(Cc2ccccc2)c1	0%
CCOC(=O)c1oc2c(CN3CCN(C)CC3)c(O)ccc2c(=O)c1-c1ccccc1OC	0%
CCOC(=O)c1c(NC(=O)CSc2nnc(-c3ccc(OC)cc3)o2)sc2c1CCC2	3%
CC1CCN(c2c(NCc3ccc(C(=O)N4c5ccccc5CC4C)cc3)c(=O)c2=O)CC1 (stereo not given)	0%
COc1ccc(S(=O)(=O)NCC(c2cccnc2)N2CCN(C)CC2)cc1C (stereo not given)	0%
COc1ccc(C)cc1-n1nnnc1SC/C(O)=C(\C#N)c1nc2ccccc2[nH]1	4%
COc1ccccc1N1CCN(Cc2nnnn2CCc2ccccc2)CC1	0%
c1ccc(-c2nnc(CSc3nncs3)o2)cc1	0%
O=C(CN1CCCN(S(=O)(=O)c2ccc(Br)cc2)CC1)Nc1ccc2c(c1)OCO2	4%
CCCCNC(=O)NS(=O)(=O)c1ccc(C)cc1	0%
CCCCC[C@H](O)/C=C/[C@@H]1[C@@H](CCCCCCC(=O)O)[C@@H](O)C[C@H]1O	0%
Cn1c(=O)oc2cc(S(=O)(=O)NCCC(=O)N3CCc4ccccc4C3)ccc21	0%
O=C(CCn1[nH]c(=O)c2ccccc2c1=O)NCCO	0%
Cc1ccc(NC(=O)c2ccco2)cc1NC(=O)CSc1nnc(-c2cccs2)n1C	3%

Structure (SMILES)	inhibition
Cc1onc(-c2ccccc2Cl)c1C(=O)Nc1cccc(-c2cn3cccnc3n2)c1	7%
CNC(=O)c1c(O)c2cccc3c2n(c1=O)CC3	1%
CCCSCCCNC(=O)Cn1cc2c(n1)CCC(C)C2 (stereo not given)	2%
Cn1c(C(=O)NCC2CCCO2)cc2c(=O)[nH]c3ccccc3c21 (stereo not given)	8%
CCCCOc1ccc(NC(=O)Cn2c(=O)ccc3c(C)cc(C)nc32)cc1	3%
Cc1cc(-c2ccc(F)cc2)nc2cc(C(N)=O)nn12	0%
O=C(CN1C(=O)CCSc2ccccc21)Nc1ccc(F)cc1	1%
Cc1ccc(CNC(=O)CCCn2c(=O)c3ccccc3n(CC(=O)NCc3ccco3)c2=O)cc1	0%
CCOc1ccc(CNc2ccc3c(c2)ncn3C)cc1	0%
O=C(c1ccco1)c1nnn(Cc2ccccc2)c1-c1ccccc1	1%
CC(C(=O)N1CCOCC1)N1c2cccc3cccc(c23)S1(=O)=O (stereo not given)	8%
COc1ccc(C(=O)Nc2nncs2)c(OC)c1	3%
Cc1ccc(N(Cc2ccco2)C(=O)c2cccc(S(=O)(=O)N(C)C)c2)cc1	5%
CSCCC(NC(=O)CCN1C(=O)c2ccccc2C1=O)C(=O)O (stereo not given)	0%
CCCS(=O)(=O)N1CCN(C(=O)c2cccs2)CC1	0%
COc1ccc(CCNC(=O)CSc2nnnn2-c2ccccc2OC)cc1OC	5%
CN1CCN(c2nc3c(c(=O)n(C)c(=O)n3C)n2Cc2cccc3ccccc23)CC1	0%
CCCCCc1c(O)c2ccccc2[nH]c1=O	0%
O=C(C1CCCN(S(=O)(=O)c2cnc[nH]2)C1)N1CC(=O)N(CCc2ccccc2)C(=O)C1 (stereo not given)	0%
CC(C)(C)C(=O)/C=C(\N)c1ccccn1	2%
